Measured values reported in PubChem BioAssay.
Calls of active or inactive are those of the source. Unless noted, how the calls were made is not given here.

Tests used:
[1] = HepG2 liver cancer cell viability effects, profiling panel, resazurin fluorescence, 24 h, PK04 Diversity Set (AID 1172); conditions: higher = more signal; further: test concentration not given here
[2] = basal S. cerevisiae growth modulation, no modifier, primary screen, OD600, strain BY4716, 24 h, basal condition (AID 1173); conditions: OD600, 24 h, higher = more signal, called active from +8 up or from −8 down
[3] = MM1S myeloma cell viability, profiling panel, resazurin fluorescence, basal, 24 h, PK04 Diversity Set (AID 1174); conditions: higher = more signal, called active from +8 up or from −8 down;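 further: MM1S multiple myeloma cell line; test concentration not given here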
[4] = target: Dihydroorotate dehydrogenase (quinone), mitochondrial (Plasmodium falciparum (isolate 3D7)) (UniProt Q08210); assay: PfDHODH enzyme inhibitors, primary screen, biochemical, C-terminal His tag, absorbance 600 nm (AID 1175); conditions: DCIP absorbance 600 nm, higher = more signal, called active from +8 up or from −8 down;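 further: recombinant parasite enzyme with a five histidine tag at its C terminus; test concentration not given here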
Sequence of Dihydroorotate dehydrogenase (quinone), mitochondrial (Plasmodium falciparum (isolate 3D7)) (Q08210 whole entry, looked up): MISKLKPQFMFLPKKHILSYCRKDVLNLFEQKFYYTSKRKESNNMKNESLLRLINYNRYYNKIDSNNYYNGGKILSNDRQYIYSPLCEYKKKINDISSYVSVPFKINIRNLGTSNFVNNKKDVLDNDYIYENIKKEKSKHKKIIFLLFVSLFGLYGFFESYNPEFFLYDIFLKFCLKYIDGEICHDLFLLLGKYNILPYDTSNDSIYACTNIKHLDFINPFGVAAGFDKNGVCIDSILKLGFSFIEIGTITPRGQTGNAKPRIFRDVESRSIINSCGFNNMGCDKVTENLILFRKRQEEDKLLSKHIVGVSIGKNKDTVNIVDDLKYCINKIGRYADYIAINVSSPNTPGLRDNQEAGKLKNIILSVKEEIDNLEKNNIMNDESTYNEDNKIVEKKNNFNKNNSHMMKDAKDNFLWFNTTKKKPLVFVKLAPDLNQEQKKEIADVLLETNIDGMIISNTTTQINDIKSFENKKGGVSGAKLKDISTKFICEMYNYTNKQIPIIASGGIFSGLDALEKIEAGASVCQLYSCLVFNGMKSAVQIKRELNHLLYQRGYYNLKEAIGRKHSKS

[5] = P. aeruginosa biofilm formation inhibitors, primary screen, strain PAO1, LB-PBS medium, absorbance 600 nm (AID 1176); further: test concentration not given here; conditions: P. aeruginosa PAO1 growth/biofilm, A600, 12 h; higher = more signal
[6] = S. cerevisiae RM11-1a growth modifiers, primary screen, strain RM11-1a, OD600, basal, 24 h (AID 1177); conditions: OD600, 24 h, higher = more signal, called active from +8 up or from −8 down;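 further: cultures grown under basal conditions with no added stressor; test concentration not given here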
[7] = E. coli acrAB mutant growth effects, primary screen, E. coli filamentation inducers, strain DRC39, OD650, 24 h (AID 1178); conditions: higher = more signal, called active from +8 up or from −8 down;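 further: growth measured as culture turbidity by optical density at 650 nm; test concentration not given here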
[8] = E. coli acrAB mutant growth effects, primary screen, E. coli filamentation inducers, strain DRC39, OD650, 48 h (AID 1179);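 further: screen aims at cell division blockers that make cells filament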; conditions: E. coli DRC39 delta-acrAB growth, higher = more signal, called active from +8 up or from −8 down
[9] = RPMI8226 myeloma cell viability, profiling panel, resazurin fluorescence, basal, 24 h, PK04 Diversity Set (AID 1180); conditions: higher = more signal;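 further: RPMI8826 multiple myeloma cell line at 5000 cells per well; test concentration not given here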
[10] = target: E3 ubiquitin-protein ligase XIAP (Homo sapiens) (UniProt P98170); assay: XIAP binders, primary screen, biophysical, small-molecule microarray, fluorescence 635 nm (AID 1181); conditions: small-molecule microarray binding, higher = more signal;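 further: score merges 667 nm emission and signal to noise over triplicate slides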
Sequence of E3 ubiquitin-protein ligase XIAP (Homo sapiens) (P98170 whole entry, looked up): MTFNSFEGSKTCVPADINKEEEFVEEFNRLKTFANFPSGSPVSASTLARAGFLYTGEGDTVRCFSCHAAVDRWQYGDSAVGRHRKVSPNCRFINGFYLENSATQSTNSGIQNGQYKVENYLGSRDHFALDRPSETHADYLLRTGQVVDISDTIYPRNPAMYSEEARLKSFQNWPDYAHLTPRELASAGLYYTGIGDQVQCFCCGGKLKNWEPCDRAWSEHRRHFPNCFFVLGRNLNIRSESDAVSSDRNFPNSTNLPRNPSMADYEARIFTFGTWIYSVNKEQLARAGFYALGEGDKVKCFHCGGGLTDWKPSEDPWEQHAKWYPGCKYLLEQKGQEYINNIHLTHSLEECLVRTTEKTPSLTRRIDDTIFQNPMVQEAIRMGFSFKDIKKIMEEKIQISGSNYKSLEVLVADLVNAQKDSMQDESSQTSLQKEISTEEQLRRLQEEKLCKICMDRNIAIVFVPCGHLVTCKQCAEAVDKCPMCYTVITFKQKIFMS

Compound | z-score [1] | z-score [2] | z-score [3] | composite z-score [4] | z-score [5] | z-score [6] | z-score [7] | z-score [8] | z-score [9] | composite z-score [10]
CC(CCN1CCCc2nc(C)c(C)cc21)=NO[C@H](C)c1cn([C@H](CO)Cc2ccccc2)nn1 | -0.325 | 0.454 (inactive) | 0.307 (inactive) | 1.27 (inactive) | -0.291 (inactive) | 0.512 (inactive) | -0.801 (inactive) | -0.922 (inactive) | 0.0883 | 0.0015
Cc1ccc2[nH]c3nc(CCCn4ccnc4-c4ccccc4)nnc3c2c1 | -0.256 | -0.104 (inactive) | -1.15 (inactive) | 0.411 (inactive) | 0.0737 (inactive) | -0.212 (inactive) | 0.164 (inactive) | 0.183 (inactive) | -0.976 | -0.119
CC(=O)OC[C@H]1O[C@H](C#CCCc2ccccc2)C=C[C@@H]1OC(C)=O | -0.403 | -1.17 (inactive) | -0.841 (inactive) | -0.419 (inactive) | -0.0691 (inactive) | 0.702 (inactive) | 0.551 (inactive) | -0.406 (inactive) | -0.0728 | -0.105
CCOC(=O)[C@H](Cc1ccccc1)NC(=O)CCC1CC(OC(=O)NCCc2ccc(F)cc2)CC2(CCCC(COC(=O)NCc3cccc(C(F)(F)F)c3)O2)O1 (stereo not given in full) | 0.134 | -0.0427 (inactive) | 0.853 (inactive) | -0.276 (inactive) | 0.544 (inactive) | 0.322 (inactive) | 0.141 (inactive) | 0.0159 (inactive) | 0.864 | -0.102
CC(C)=NOC(C)CN1CCCc2nc(C)c(C)cc21 (stereo not given) | -0.249 | -0.211 (inactive) | -0.0014 (inactive) | 0.787 (inactive) | 0.854 (inactive) | -0.0702 (inactive) | 0.0251 (inactive) | -0.726 (inactive) | -0.572 | -0.0676
Cc1cc2c(nc1C)CCCCN2CC(O)CN1CCCc2nc(-c3ccc(Br)cc3)ccc21 (stereo not given) | -0.225 | -0.849 (inactive) | -1.51 (inactive) | 0.667 (inactive) | 0.38 (inactive) | 0.919 (inactive) | 0.608 (inactive) | 0.348 (inactive) | -1.48 | 0.131
C[C@@H]1CC[C@H]2C(=O)OC(CN3C(=O)c4ccccc4C3=O)CN2[C@H]1c1ccc(Br)cc1 (stereo not given in full) | 0.462 | -0.501 (inactive) | 0.668 (inactive) | 0.639 (inactive) | -0.27 (inactive) | 0.183 (inactive) | 0.786 (inactive) | 0.467 (inactive) | 0.685 | -0.0438
CC(=O)OC[C@H]1O[C@H](CC=NOCC[C@@H]2C=C[C@H](OC(C)=O)[C@@H](COC(C)=O)O2)C=C[C@@H]1OC(C)=O | 0.149 | 0.0167 (inactive) | 0.0092 (inactive) | -0.0986 (inactive) | 0.229 (inactive) | 0.0282 (inactive) | 0.847 (inactive) | 0.66 (inactive) | 0.117 | 0.287
Cc1ccc(C(C)C)n1C(=O)OC(C)(C)C | -0.728 | -0.947 (inactive) | -1.46 (inactive) | -1.24 (inactive) | 1.01 (inactive) | -1.18 (inactive) | 0.32 (inactive) | -0.113 (inactive) | -1.65 | -0.0509
CCOC(=O)[C@H](CC(C)C)NC(=O)CCC1CC(OC(=O)NCCc2ccc(F)cc2)CC2(CCCC(COC(=O)NCCOC)O2)O1 (stereo not given in full) | 0.0369 | 1.02 (inactive) | 0.581 (inactive) | 0.753 (inactive) | 0.283 (inactive) | 0.963 (inactive) | 0.0415 (inactive) | -0.489 (inactive) | 0.464 | -0.18
CC(CCN1CCCCc2nc(C)c(C)cc21)=NO[C@@H](C)c1cc(-c2c(C)cc(C)cc2C)no1 | 1.18 | -6.11 (inactive) | 0.862 (inactive) | -0.525 (inactive) | -0.467 (inactive) | -0.62 (inactive) | 0.777 (inactive) | 0.935 (inactive) | 1.51 | 0.626
COC(=O)[C@H](C)NC(=O)CCC1CC(OC(=O)NCc2ccc3c(c2)OCO3)CC2(CCCC(COC(=O)NCc3ccccc3)O2)O1 (stereo not given in full) | 1.24 | -0.67 (inactive) | -0.731 (inactive) | -0.504 (inactive) | 0.38 (inactive) | 0.479 (inactive) | 1.03 (inactive) | 0.32 (inactive) | 1.11 | -0.205
CC(=O)OC[C@H]1O[C@H](C#CCC2CCCCC2)C=C[C@@H]1OC(C)=O | 0.0616 | -3.69 (inactive) | -2.52 (inactive) | -0.529 (inactive) | 0.781 (inactive) | 0.143 (inactive) | 1.07 (inactive) | 0.591 (inactive) | -1.24 | -0.0314
O=C1[C@H]2[C@H]3[C@H](O)[C@H](O)CC(=NOCc4ccccc4)[C@H]3CC[C@H]2C(=O)N1C1CCCCC1 | -0.483 | -0.149 (inactive) | -0.99 (inactive) | 0.0894 (inactive) | 0.377 (inactive) | -0.373 (inactive) | -0.157 (inactive) | -0.414 (inactive) | -1.83 | 0.237
CC(=O)OC[C@H]1O[C@H](CC=NOC(C)CN2CCCc3nc(C)c(C)cc32)C=C[C@@H]1OC(C)=O (stereo not given in full) | -0.368 | -0.494 (inactive) | 0.161 (inactive) | 0.159 (inactive) | -0.373 (inactive) | 0.634 (inactive) | 0.603 (inactive) | -0.147 (inactive) | 0.12 | 0.145
C=CC[C@@H]1C=C[C@H](ON=C(C)CCN2CCCc3nc(C)c(C)cc32)[C@@H](CO)O1 | 0.394 | 0.529 (inactive) | -0.0956 (inactive) | -0.267 (inactive) | 0.936 (inactive) | 0.662 (inactive) | 0.382 (inactive) | -0.0088 (inactive) | -0.0021 | 1.07
CCCCOC(OCCCC)C(O)CSc1ccc2ccccc2c1 (stereo not given) | -0.879 | -2.07 (inactive) | -1.99 (inactive) | -0.161 (inactive) | 0.344 (inactive) | 0.363 (inactive) | 0.872 (inactive) | 1.01 (inactive) | -1.37 | 0.0506
COC(=O)[C@H](CCSC)NC(=O)CC=C[C@@H](C)CO | -0.838 | 0.0957 (inactive) | 0.311 (inactive) | 0.521 (inactive) | -0.895 (inactive) | 0.489 (inactive) | -1.07 (inactive) | -0.576 (inactive) | 0.475 | 0.262
CO[C@H]1COC(=O)CC=C[C@H](C)[C@H](OC)COC(=O)[C@@H](C)NC(=O)CC=C[C@@H]1C | 0.664 | -1.17 (inactive) | 0.623 (inactive) | -0.498 (inactive) | -0.467 (inactive) | -1.22 (inactive) | 0.124 (inactive) | -0.0133 (inactive) | 0.379 | 0.0399
O=C(NN=C1C[C@@H](O)[C@@H](O)[C@@H]2[C@@H]3C(=O)N(Cc4ccc5c(c4)OCO5)C(=O)[C@@H]3CC[C@@H]12)OCc1ccccc1 | 0.0352 | -1.59 (inactive) | 0.987 (inactive) | -2.65 (inactive) | -0.683 (inactive) | -1.09 (inactive) | 0.747 (inactive) | -0.715 (inactive) | -0.32 | -0.152
COC(=O)CC=C[C@@H](C)[C@@H](C=NOC(C)CN1CCCCc2nc(C)c(C)cc21)OC (stereo not given in full) | -0.264 | -0.927 (inactive) | 0.0144 (inactive) | 0.244 (inactive) | -0.0417 (inactive) | -0.46 (inactive) | 0.324 (inactive) | 0.257 (inactive) | -0.0511 | -0.459
COC(=O)CC=C1c2ccccc2[C@H](OC)[C@H]1C | -0.71 | 0.338 (inactive) | -0.788 (inactive) | 0.582 (inactive) | -0.245 (inactive) | -0.138 (inactive) | 0.216 (inactive) | 0.403 (inactive) | -0.49 | 0.419
CCOC(=O)CCN1C(=O)[C@H]2[C@@H]3C(=CC[C@H]2C1=O)C(=O)[C@H]1O[C@H]1[C@H]3O | -0.423 | -0.894 (inactive) | -5.48 (inactive) | -0.369 (inactive) | 0.0335 (inactive) | -0.548 (inactive) | -0.254 (inactive) | 0.322 (inactive) | -2.2 | -0.0812
C#CCCCON=C1[C@H]2CCn3c(=O)n([C@@H](CC)c4ccccc4)c(=O)n3[C@H]2[C@H](O)[C@@H]2O[C@H]12 | -0.14 | -0.971 (inactive) | -0.813 (inactive) | 0.147 (inactive) | -0.531 (inactive) | -0.771 (inactive) | -0.529 (inactive) | -0.567 (inactive) | -0.751 | -0.181
C[C@@H]1CC[C@H]2C(=O)OC(Cc3ccccc3)CN2[C@H]1c1ccc(Br)cc1 (stereo not given in full) | 0.352 | -3.48 (inactive) | 0.417 (inactive) | 0.637 (inactive) | -0.658 (inactive) | 0.2 (inactive) | 1.06 (inactive) | 0.485 (inactive) | -0.726 | 0.0299
CON=C(C)CCN1CCCc2nc(C)c(C)cc21 | -0.183 | -0.899 (inactive) | -0.136 (inactive) | -0.329 (inactive) | 0.0981 (inactive) | -0.1 (inactive) | 0.213 (inactive) | -1.7 (inactive) | -0.22 | 0.346
C[C@@H]1CC[C@H]2C(=O)O[C@@H](COc3ccc(C(C)(C)C)cc3)CN2[C@H]1c1ccc(Br)cc1 | 0.7 | -0.481 (inactive) | 0.385 (inactive) | 0.444 (inactive) | 0.11 (inactive) | -0.0191 (inactive) | -0.578 (inactive) | -0.423 (inactive) | 0.749 | -0.327
